According to PubChem BioAssay (NCATS):
Results filed as inconclusive are left out. The source made the active and inactive calls. Unless noted, the call rests on the fitted dose curve; in most records, active means well fitted curve in the direction sought with a large enough effect; inconclusive means small, poorly fitted or top-dose-only effect, or another doubt; inactive means no such curve, though single readings can be large; an effect the other way counts as inactive or inconclusive.

What was measured:
[1] = qHTS for Inhibitors of the Functional Ribonucleoprotein Complex (vRNP) of Lassa (LASV) Arenavirus: LASV Primary Screen - GLuc reporter signal (AID 1347082; calls by dose curve; tested in HEK293 reporter line; further: series mostly up to about 57 µM; nearly all actives have a fitted effect of over 60% in size)
[2] = qHTS for Inhibitors of the Functional Ribonucleoprotein Complex (vRNP) of Lassa (LASV) Arenavirus: Viability assay - alamar blue signal for LASV Primary Screen (AID 1347083; calls by dose curve; tested in HEK293 reporter line; further: series mostly up to about 57 µM; nearly all actives have a fitted effect of over 80% in size)
[3] = qHTS for Inhibitors of the Functional Ribonucleoprotein Complex (vRNP) of Lymphocytic Choriomeningitis Arenaviruses (LCMV): Viability assay - alamar blue signal for LCMV Primary Screen (AID 1347085; calls by dose curve; tested in HEK293 reporter line; further: series mostly up to about 57 µM; nearly all actives have a fitted effect of over 80% in size)
[4] = target: Nucleoprotein (Lymphocytic choriomeningitis virus (strain Armstrong)) (UniProt P09992); experiment: qHTS for Inhibitors of the Functional Ribonucleoprotein Complex (vRNP) of Lymphocytic Choriomeningitis Arenaviruses (LCMV): LCMV Primary Screen - GLuc reporter signal (AID 1347086; calls by dose curve; further: series mostly up to about 57 µM; nearly all actives have a fitted effect of over 70% in size)
Chain of Nucleoprotein (Lymphocytic choriomeningitis virus (strain Armstrong)) (P09992 whole entry, looked up): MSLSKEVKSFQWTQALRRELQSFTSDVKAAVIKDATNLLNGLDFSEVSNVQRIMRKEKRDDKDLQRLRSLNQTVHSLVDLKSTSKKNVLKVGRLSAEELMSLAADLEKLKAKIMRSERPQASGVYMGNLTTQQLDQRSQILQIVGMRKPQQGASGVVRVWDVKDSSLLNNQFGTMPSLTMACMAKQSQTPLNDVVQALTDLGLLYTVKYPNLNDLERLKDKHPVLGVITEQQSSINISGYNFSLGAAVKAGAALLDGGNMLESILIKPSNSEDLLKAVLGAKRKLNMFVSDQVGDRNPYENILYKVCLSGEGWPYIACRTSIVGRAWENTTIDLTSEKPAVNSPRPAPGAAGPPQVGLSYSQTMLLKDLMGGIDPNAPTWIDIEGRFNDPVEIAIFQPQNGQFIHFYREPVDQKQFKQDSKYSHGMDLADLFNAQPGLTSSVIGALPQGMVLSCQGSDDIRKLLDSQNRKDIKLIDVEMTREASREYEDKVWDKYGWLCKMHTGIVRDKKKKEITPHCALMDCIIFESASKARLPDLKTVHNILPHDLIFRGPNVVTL

[5] = qHTS of pediatric cancer cell lines to identify multiple opportunities for drug repurposing: Primary screen for TC32 cells (AID 1347089); further: nearly all actives have a fitted effect of over 60% in size
In short: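 Luminescent CellTiter-Glo read-out of metabolically active TC32 cells after 48 h compound exposure. Primary: MIPE 11-point, 0.78 nM–46 µM; NPC 8-point, 0.59 nM–46 µM. Confirmatory: 11-point dilutions.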

[6] = qHTS of pediatric cancer cell lines to identify multiple opportunities for drug repurposing: Primary screen for DAOY cells (AID 1347090); further: series mostly up to about 46 µM; nearly all actives have a fitted effect of over 55% in size
In short: (§1)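 Viability measured as metabolically active cells via CellTiter-Glo luminescence following 48 hours of compound exposure, 11-point dilutions in confirmatory testing. 500-1,000 cells/well plated 5 hours before dosing; controls were DMSO and 2.3 µM bortezomib.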

[7] = qHTS of pediatric cancer cell lines to identify multiple opportunities for drug repurposing: Primary screen for SJ-GBM2 cells (AID 1347091)
In short: as §1

[8] = qHTS of pediatric cancer cell lines to identify multiple opportunities for drug repurposing: Primary screen for A673 cells (AID 1347092); further: nearly all actives have a fitted effect of over 45% in size
In short: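 A673 cells (500-1,000 cells/well in growth media) were pre-incubated 5 h at 37 degrees C, then exposed to compounds for 48 h. Viability was read as CellTiter-Glo luminescence; concentration-response curves came directly from the primary screen.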

[9] = qHTS of pediatric cancer cell lines to identify multiple opportunities for drug repurposing: Primary screen for SK-N-MC cells (AID 1347093); further: series mostly up to about 46 µM
In short: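 Metabolically active cells were quantified by ATP-dependent luminescence (CellTiter-Glo, 15 min at room temperature) following 48 h treatment. Cells had been plated at 500-1,000 per well and settled for 5 h beforehand.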

[10] = qHTS of pediatric cancer cell lines to identify multiple opportunities for drug repurposing: Primary screen for BT-37 cells (AID 1347094); further: series mostly up to about 57 µM
In short: (§2)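 Plated cells (500-1,000 per well, growth media) were allowed to settle for 5 hours, treated with compound dilutions for 48 hours, then lysed with CellTiter-Glo for 15 min at room temperature before luminescence reading.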

[11] = qHTS of pediatric cancer cell lines to identify multiple opportunities for drug repurposing: Primary screen for NB-EBc1 cells (AID 1347095)
In short: as §2

[12] = qHTS of pediatric cancer cell lines to identify multiple opportunities for drug repurposing: Primary screen for U-2 OS cells (AID 1347096); further: nearly all actives have a fitted effect of over 50% in size
In short: (§3)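 Viability after 48 h compound treatment at 37C, 500-1,000 cells/well, read as ATP luminescence with CellTiter-Glo. Primary screens used 11-point (MIPE, 0.78 nM-46 µM) or 8-point (NPC, 0.59 nM-46 µM) final concentrations; follow-up screens used 11-point dilutions.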

[13] = qHTS of pediatric cancer cell lines to identify multiple opportunities for drug repurposing: Primary screen for Saos-2 cells (AID 1347097); further: nearly all actives have a fitted effect of over 40% in size
In short: as §2

[14] = qHTS of pediatric cancer cell lines to identify multiple opportunities for drug repurposing: Primary screen for SK-N-SH cells (AID 1347098);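 further: DMSO served as neutral control and bortezomib at 2.3 µM as positive control; nearly all actives have a fitted effect of over 65% in size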
In short: (§4)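 Cells (500-1,000/well) rested 5 h, then received compounds for 48 h; metabolically active cells were measured by CellTiter-Glo luminescence. Final concentrations spanned up to 46 µM (MIPE, 11-point) or 0.59 nM-46 µM (NPC, 8-point) in primary screens, 11-point in follow-ups.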

[15] = qHTS of pediatric cancer cell lines to identify multiple opportunities for drug repurposing: Primary screen for NB1643 cells (AID 1347099); further: nearly all actives have a fitted effect of over 50% in size
In short: as §2

[16] = qHTS of pediatric cancer cell lines to identify multiple opportunities for drug repurposing: Primary screen for LAN-5 cells (AID 1347100)
In short: as §3

[17] = qHTS of pediatric cancer cell lines to identify multiple opportunities for drug repurposing: Primary screen for Rh18 cells (AID 1347102); further: nearly all actives have a fitted effect of over 65% in size
In short: as §3

[18] = qHTS of pediatric cancer cell lines to identify multiple opportunities for drug repurposing: Primary screen for BT-12 cells (AID 1347101); further: nearly all actives have a fitted effect of over 25% in size
In short: as §4

Measured: Potency

O=c1n(Cl)c(=O)n(Cl)c(=O)n1Cl
not listed: [18]
inactive: all other assays above

CC(C)C(Br)C(=O)NC(N)=O (stereo unspecified)
not listed: [15]
inactive: all other assays above

CCC(=O)OC1(c2ccccc2)CCN(C)CC1
not listed: [14]
inactive: all other assays above

CC(C(O)c1ccccc1)N(C)C/C=C/c1ccccc1 (stereo unspecified)
not listed: [14]
inactive: all other assays above

COc1ccc(OC)c(CC(C)N)c1 (stereo unspecified)
not listed: [15]
inactive: all other assays above

O=C1CN2CCOC2(c2ccccc2Cl)c2cc(Cl)ccc2N1 (stereo unspecified)
not listed: [18]
inactive: all other assays above

COc1cc(C[C@@H](C)N)c(OC)cc1Br
not listed: [15]
inactive: all other assays above

CC1=C2[C@H]3OC(=O)[C@@H](C)[C@@H]3CC[C@@]2(C)C=CC1=O
not listed: [13]
inactive: all other assays above

CN1C[C@@H](NS(=O)(=O)N(C)C)C[C@@H]2c3cccc4c3c(cn4C)C[C@H]21
not listed: [15]
inactive: all other assays above

CCN(CC)CCOC(=O)C(C)(c1ccccc1)c1ccccc1
not listed: [15] | [18]
inactive: all other assays above

CCN(CC)C(C)C(=O)c1ccccc1 (stereo unspecified)
not listed: [18]
inactive: all other assays above

CCOC(=O)c1ncn2c1CN(C)C(=O)c1c(I)cccc1-2
not listed: [18]
inactive: all other assays above

CCOC(=O)NC(C)(C)Cc1ccc(Cl)cc1
not listed: [13]
inactive: all other assays above

CCCC(C)C1(CC)C(=O)N=C(S)NC1=O (stereo unspecified)
not listed: [18]
inactive: all other assays above

Cc1nnc2n1-c1sc(CCC(=O)N3CCOCC3)cc1C(c1ccccc1Cl)=NC2
not listed: [18]
inactive: all other assays above

Cc1ccc(N=CN(C)C=Nc2ccc(C)cc2C)c(C)c1
not listed: [15] | [18]
inactive: all other assays above

CCCOC(=O)Cc1ccc(OCC(=O)N(CC)CC)c(OC)c1
not listed: [15]
inactive: all other assays above

O=C(CBr)Nc1ccc(Cl)cc1C(=O)c1ccccc1F
not listed: [14] | [18]
inactive: all other assays above

NC(=O)OCCCc1ccccc1
not listed: [15]
inactive: all other assays above

CCCC[N+]1(C)[C@@H]2CC(OC(=O)[C@H](CO)c3ccccc3)C[C@H]1[C@@H]1O[C@@H]12 (stereo partly specified)
not listed: [15]
inactive: all other assays above

COc1ccc(CN2CCNCC2)c(OC)c1OC
not listed: [15] | [18]
inactive: all other assays above

O=C(O)CCCCCCNC1c2ccccc2CCc2ccccc21
not listed: [13]
inactive: all other assays above

ClC1=C(Cl)C2(Cl)C(CBr)CC1(Cl)C2(Cl)Cl (stereo unspecified)
not listed: [15]
inactive: all other assays above

O=C(CCCN1CCC(n2c(=O)[nH]c3ccccc32)CC1)c1ccc(F)cc1
not listed: [18]
inactive: all other assays above

COc1cc(N)c(Cl)cc1C(=O)NC1CN2CCC1CC2 (stereo unspecified)
not listed: [15]
inactive: all other assays above

C[C@]12CC[C@H]3[C@@H](CCC4=CC(=O)CC[C@@]43C)[C@@H]1CC[C@@H]2C(=O)O
not listed: [18]
inactive: all other assays above

CC1N=C(N)OC1c1ccccc1 (stereo unspecified)
not listed: [15] | [18]
inactive: all other assays above

CCC1(c2cccc(O)c2)CCCCN(C)C1 (stereo unspecified)
not listed: [13]
inactive: all other assays above

COP(=O)(OC)C(O)C(Cl)(Cl)Cl (stereo unspecified)
not listed: [18]
inactive: all other assays above

CCC1(c2ccccc2)CCC(=O)NC1=O (stereo unspecified)
not listed: [13]
inactive: all other assays above

C[C@]12CC[C@H]3[C@@H](CCC4=CC(=O)CC[C@@H]43)[C@@H]1CC[C@@H]2O
not listed: [14] | [18]
inactive: all other assays above
